# HCV inhibitor: inhibitors of hepatitis C virus infection | Huh7.5.1 HCVcc-Cre infection, luciferase reporter, 44 h | Potency, µM (doses to about 41.8 µM), inactives show top-dose activity change, negative = inhibition, hits mostly inhibitors | 3.4% of 340,000 active | AID 651820; also: % is scaled to controls: 0 for no effect and ±100 for the full control effect
#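 Infectious HCVcc-Cre (~0.5 moi) was added to cells just after compound, with cells seeded 4 h earlier at 1,000 per well. Luciferase activity after 44 h culture reported infection; substrate was incubated 15 min at room temperature before reading.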
# NS1 inh: blocks influenza NS1 protein function; Potency, µM (top dose mostly 46.1 µM), for inactives: top-dose activity, positive = more growth; 0.4% of 270,000 active; calls by dose curve; also: actives are rising curves; nearly all actives have a fitted effect of over 50% in size
#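 In this qHTS, NS1 from influenza A is expressed in budding yeast, where it slows growth. Cells are switched from glucose to 2% galactose medium (pH 6.0, -URA), treated with compound, and growth recovery is read at OD600.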
# Pf growth 48h: inhibits P. falciparum growth in the first generation, 48 h; P. falciparum luciferase growth in erythrocytes, 48 h; Potency, µM (titrated, usually from 28.7 µM), for inactives: top-dose activity change, negative = inhibition, hits mostly inhibitors; 5.9% of 310,000 active; AID 504832; also: % is scaled to controls: 0 for no effect and ±100 for the full control effect
#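 In quantitative HTS format, infected erythrocytes bearing luciferase-reporter parasites were treated for a single generation at 37 C. Luminescence after adding detection reagent served as the growth measure.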
# Vaccinia mCherry: inhibitors of vaccinia virus infection (mCherry reporter signal) | Vaccinia virus mCherry reporter infection, fluorescence | Potency, µM (top dose mostly 36.5 µM), for the others: at the highest dose activity change, negative = inhibition, actives largely listed as inhibitors | 0.63% of 310,000 active; calls by dose curve; tested in A549 cells; also: % is scaled to controls: 0 for no effect and ±100 for the full control effect; nearly all actives have a fitted effect of over 35% in size
# Pf growth 96h: inhibits malaria parasite growth, 96 h. P. falciparum luciferase reporter growth, 96 h. Potency, µM (titrated, usually from 28.7 µM), without a hit: at the highest dose activity change, negative = inhibition, actives largely listed as inhibitors. 6.9% of 320,000 active. AID 504834; also: % is scaled to controls: 0 for no effect and ±100 for the full control effect
#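 P. falciparum expressing integrated firefly luciferase, in erythrocytes at 2% hematocrit, 0.05% parasitemia, incubated with compounds 96 h at 37 C, 5% CO2. Growth inhibition read as loss of luminescence; two-generation exposure targets delayed-death apicoplast inhibitors.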
# VACV Venus inh: vaccinia inhibition (Venus reporter) | Vaccinia virus Venus reporter expression, fluorescence | Potency, µM (series often up to 36.5 µM), for inactives: at the highest dose activity change, negative = inhibition, hits mostly inhibitors | 0.46% of 330,000 active | AID 720580; calls by dose curve; tested in A549 cells; also: % is scaled to controls: 0 for no effect and ±100 for the full control effect; nearly all actives have a fitted effect of over 30% in size
# Active calls of the source: *; i = inactive; ? = inconclusive; nt = not tested or not shown; [ ] = dose if it differs, or a comment. Most compounds without a hit are left out; they make up all but 11% or so of the library. Unless noted, calls follow the shape of the dose curve; as a rule, active = well fitted inhibition curve with a large enough effect; inconclusive = small, poorly fitted or top-dose-only effect, or another doubt; inactive = no such curve, though single readings can be large or run the other way. Potency is read from the fitted curve at half-maximal effect.
SMILES,HCV inhibitor,NS1 inh,Pf growth 48h,Vaccinia mCherry,Pf growth 96h,VACV Venus inh
COC(=O)CN(c1cccc(C)c1)S(=O)(=O)c1ccccc1,24.3%,-7.3%,1.0%,nt,?,nt
O=C1c2cccnc2C(=O)N1Cc1ccc(Cl)cc1,-8.7%,-21.5%,0.8%,nt,1.65µM*,nt
CCOC(=O)N1CCN(C(=O)C2CCN(S(=O)(=O)c3ccc(C)cc3)CC2)CC1,-8.8%,-0.7%,-16.1%,nt,nt,nt
COc1cc2c(cc1NC(=O)CC1SC(N3CCCC3)=NC1=O)oc1ccccc12 (configuration not stated),11.2µM*,-40.5%,6.57µM*,?,1.17µM*,?
COc1ccc(/C=C/C(=O)NCC(c2ccc(F)cc2)N2CCOCC2)cc1OC (configuration not stated),-3.8%,-30.5%,8.28µM*,-15.1%,?,0.0%
COc1cc(NC(=O)c2nnn(Cc3ccc(F)cc3)c2N)cc(OC)c1,nt,nt,nt,-17.9%,nt,-13.3%
O=C(O)c1ccc(NC2(C(=O)O)CCCC2)cc1,19.6%,nt,nt,-0.1%,nt,-7.0%
NNC(=S)NC1CCCCCCCCCCC1,-17.9%,-0.6%,?,nt,10.4µM*,nt
CC(C)[C@H](NC(=O)CCn1nnc2ccccc2c1=O)C(=O)O,-1.7%,5.3%,12.1%,-17.3%,-0.5%[5.75 µM],?
CCOC(=O)c1[nH]c2ccc(F)cc2c1NC(=O)CN1CCN(C/C=C/c2ccccc2)CC1,10µM*,-7.0%,9.28µM*,nt,5.86µM*,?
COc1ccc2[nH]c(=O)c(CN(Cc3cccs3)Cc3nnnn3Cc3ccccc3)cc2c1,13.2%,3.1%,?,nt,nt,nt
CC(=O)Nc1ccc(C2=NN(C)C(=NCc3ccccc3)SC2)cc1,-24.6%,nt,?,-16.4%,11.7µM*,-15.3%
COc1ccc(C(=O)C2CC2)cc1,14.6%,nt,nt,-13.4%,nt,-15.6%
COc1ccc(C2C(C(=O)O)CC(=O)N2c2ccc(OC)cc2)cc1 (configuration not stated),-15.6%,4.4%,3.8%,-9.9%,?,-11.9%
CN(C(=O)COC(=O)CN1C(=O)C2CC=CCC2C1=O)c1ccccc1 (configuration not stated),-1.0%,nt,11.4%,-13.5%,1.1%,-10.7%
NNC(=O)CN1C(c2ccccc2)=Nc2ccc(Br)cc2C1c1ccccc1 (configuration not stated),-17.5%,nt,?,-5.1%,13.3%,-18.1%
CC(C(=O)Nc1cc(C(F)(F)F)ccc1N1CCOCC1)N1C(=O)C2CC=CCC2C1=O (configuration not stated),2.3%,2.3%,-8.3%,i,nt,-10.0%
CCOc1cccc2sc(N3CCN(C(=O)c4ccc5ncsc5c4)CC3)nc12,?,nt,?,i,11.7µM*,-9.9%
Cc1cc(C)nc(SCCn2c(N(C)Cc3ccccc3)nc3c2c(=O)n(C)c(=O)n3C)n1,-17.0%,-13.6%,7.38µM*,nt,?,nt
Cc1ccc(Nc2cc(C(=O)NCCCN3CCOCC3)c3ccccc3n2)cc1C,22.4µM*,-7.3%,0.0%,-6.0%[7.34 µM],-12.1%,-8.2%[7.34 µM]
CCN1CCN(Cc2cccc(Oc3ccc(Cl)cc3)c2)CC1,12.6µM*,-1.1%,-22.3%,-1.4%,nt,?
CC(Sc1nnc(-c2ccc(Cl)cc2Cl)n1Cc1ccccc1)C(=O)Nc1nccs1 (configuration not stated),?,-48.2%,?,?,9.28µM*,?
CN(CC(=O)NC1CC1)S(=O)(=O)c1ccc(Br)cc1,nt,16.3%,8.28µM*,-16.1%,5.7%,-13.1%
CSc1nc(O)c(C2OC(=O)c3ccccc32)c(=O)[nH]1 (configuration not stated),5.4%,-1.7%,-32.2%,i,?,-11.2%
COc1ccc(N2CCN(C(=O)Nc3cccc(C(F)(F)F)c3)CC2)cc1,?,22.6%,10.2%,-18.2%,nt,-6.2%
SMILES,HCV inhibitor,NS1 inh,Pf growth 48h,Vaccinia mCherry,Pf growth 96h,VACV Venus inh
CCCOc1ccccc1C(=O)Nc1ccc(S(=O)(=O)N2CCN(C)CC2)cc1,22.4µM*,-9.3%,?,nt,-22.4%,nt
CCC1=NN(C(=O)c2ccc([N+](=O)[O-])cc2)C(O)(c2ccccc2)C1 (configuration not stated),?,7.5%,?,?,?,-11.7%
COc1ccccc1CNC(=O)[C@H](Cc1c[nH]c2ccccc12)NC(=O)[C@@H]1Cc2ccccc2CN1,-25.7%,24.3%,?,0.8%,10.4µM*,-1.8%
CC(C)(C)c1ccc(C(=O)C2CCCN(C(=O)C3CCOCC3)C2)cc1 (configuration not stated),5.7%,6.4%,5.86µM*,-4.0%,-12.0%,0.0%
CC(C)C(=O)Nc1ccccc1N1CCN(S(C)(=O)=O)CC1,7.9%,0.1%,-8.5%,nt,-2.8%,nt
O=C(NNc1c2ccccc2nc2ccccc12)c1cccc(O)c1,?,-11.7%,13.1µM*,?,?,?
COc1ccc(C(=O)Nc2nc(-c3ccccc3)c(C(C)=O)s2)c(OC)c1,12.6µM*,1.5%,15.0%,-7.7%,13.1%,0.7%
NC1=NC2(CCCC2)N=C(Nc2ccccc2)N1,-7.0%,4.2%,?,-2.1%,1.47µM*,1.1%
CCCc1nc(SCc2cccnc2)c2c(=O)n(C)c(=O)n(C)c2n1,10µM*,-128.1%,13.1µM*,-5.6%,?,-17.9%
CCOC(=O)c1cc2c3ccccc3n(CC)c2nc1N,?,-8.4%,?,i,nt,0.0%
O=C(NCc1ccncc1)Nc1cccc(Cl)c1,-0.3%,-3.8%,15.6%,i,nt,-13.1%
O=C(Nc1cccc(C(=O)N2CCCC2)c1)C1CCC1,0.562µM*,nt,nt,-14.5%,nt,-6.2%
COCc1ccc(CN2CCCC(CCC(=O)NCc3ccc(C)o3)C2)o1 (configuration not stated),11.2%,-1.1%,-29.3%,-12.9%,?,-11.6%
COc1ccc2nc(-n3c(C)ccc3C)sc2c1,-15.6%,-6.9%,-5.3%,i,nt,-12.1%
CC(CN(C)C)CN1c2ccccc2Sc2ccc(C(F)(F)F)cc21 (configuration not stated),nt,nt,15.1µM*,nt,?,nt
O=C(NC(=S)Nc1nc(-c2cccc3ccccc23)cs1)c1cc2ccccc2o1,-14.9%,10.6%,10.9%,-17.1%,-18.5%,-2.1%
C[C@@H]1CN([C@@H](C)CO)S(=O)(=O)c2ccc(Br)cc2O[C@@H]1CN(C)C(=O)NC1CCCCC1,nt,nt,nt,i,nt,-8.4%
CCn1c2ccccc2c2cc(/C=N/NC(=O)c3ccc(O)cc3)ccc21,17.8µM*,?,?,-25.1%,12.8%,?
COc1cc2c(NC3CCN(C)CC3)nc(N3CCCCC3)nc2cc1OCCOCCN(C)C,nt,nt,nt,10µM*,nt,12.6µM*

# High-throughput results as filed in PubChem.
